Screens from PubChem BioAssay.
TTR transcr act: activators of transthyretin transcription; SH-SY5Y TTR promoter Gaussia luciferase, luminescence; 100% = recombinant luciferase protein wells; activation, % at 16.7 µM; actives 1.3% (n = 92,000);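 active means activation above the mean of all tested compounds plus 3 SD, cut at about 9.5% in these data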;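 further: cells exposed to compounds for one day before reading; 0% = median of all test compound wells on the plate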
HuH7 TTR inh: decreases TTR transcription in HuH7 cells in activator counter-screen; shares compounds with TTR transcr act; HuH7 TTR promoter-Gaussia luciferase reporter, luminescence; inhibition, % at 16.7 µM; actives 4% (n = 1,100);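 active means average inhibition above the solvent-only control wells' mean plus 3 SD, cut at about 15% in these data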;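 further: 0% = cells with DMSO only and 100% = cells with inhibitor control FD; inhibitors lower well luminescence so higher value means more inhibition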
TTR act confirm: human TTR transcription activation, confirmation | 1,100 tested, under 10 active | AID 1117280 | SHSY5Y TTR promoter Gaussia luciferase, luminescence; 100% = purified Lucia enzyme wells, no cells | shares compounds with TTR transcr act | activation, % at 16.7 µM;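 active means mean activation above a set limit taken from the earlier primary screen, cut at about 11% in these data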;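 further: 0% = DMSO-treated cells and 100% = recombinant Lucia luciferase without cells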
An asterisk follows results filed as active. This is one part of a sample in which hits are shown more often than they occur.

SMILES	TTR transcr act	others
Cc1ccccc1OCC(=O)NNC(=O)CCc1ccccc1	10*	HuH7 TTR inh=-10;TTR act confirm=0
CCOc1ccc(OCC)c(NC(=O)C2CCCN(c3ncccn3)C2)c1 (centres undefined)	-1
COC(=O)c1cc(OC)nc(OC)c1	16*	HuH7 TTR inh=-13;TTR act confirm=2
CC1CCc2c(sc3ncnc(N4CCOCC4)c23)C1 (centres undefined)	-1
CCOC(=O)C1=C(COC(=O)CCc2ccc(CC)cc2)NC(=O)NC1C (centres undefined)	0
Cc1ccsc1-c1nc(C(N)=O)c2[nH]c(=O)n(-c3ccc(Cl)cc3)c2n1	2
CCn1cc(S(=O)(=O)NC2CCCCC2)cn1	2
COc1ccccc1N1CC(C)(C)C(=O)N(C(=O)c2ccc(C)cc2)C1=S	-2
CCNc1ncnc2c1cnn2C1CCCO1 (centres undefined)	10*	HuH7 TTR inh=-8;TTR act confirm=1
CSc1nnnn1-c1ccc(C)c(Cl)c1	0
C[C@H]1[C@@H](Cc2cc(Cl)cc(Cl)c2)N(c2ccccc2)c2ccccc2CN1Cc1ccccc1	1
Cn1cnnc1SCC(=O)Nc1ncc([N+](=O)[O-])s1	0
COc1cccc(Cn2cc(COC(=O)NCCc3c[nH]c4ccccc34)nn2)c1	0
Cc1ccc(S(=O)(=O)N2CCCCC2)cc1C(=O)NCc1ccncc1	0
Cc1ccccc1CCN(CC(=O)NCc1ccc(F)cc1)C(=O)c1csnn1	0
Cn1cccc1/C=N/n1c(-c2ccc(Cl)cc2)n[nH]c1=S	-5
CC(OC(=O)COc1ccccc1)C(=O)NC1CCCC1 (centres undefined)	-1
CN1C(=O)C(O)(CC(=O)c2cccs2)c2ccccc21 (centres undefined)	18*	HuH7 TTR inh=-10;TTR act confirm=-1
CC(=O)c1ccc(N2C(=NC(=O)COc3ccccc3)SC3CS(=O)(=O)CC32)cc1 (centres undefined)	10*	HuH7 TTR inh=-10;TTR act confirm=0
CN(CC(=O)Nc1ccc(S(N)(=O)=O)cc1)C1CCCCC1	-1
CCOc1ccc(/C=N/n2nnnc2N)cc1OCC	0
COc1ccc(S(=O)(=O)N2CCCOC2CNC(=O)C(=O)NCc2ccco2)cc1 (centres undefined)	0
COc1ccc(-c2[nH]nc3oc(=O)cc(C)c23)cc1	16*	HuH7 TTR inh=-18;TTR act confirm=-1
Cc1cc(C)nc(SCC(=O)Nc2ccnc3ccccc23)n1	-3
CCSc1nc(C)c(C(C)=O)cc1C#N	0
SMILES	TTR transcr act	others
CC(C)c1nc2sc3c(=O)[nH]c(=S)[nH]c3c2c2c1CCCC2	0
O=C(c1ccccc1)c1cccs1	1
COc1cc(/C=C/C(=O)O)cc(S(=O)(=O)NCC2CCCO2)c1OC (centres undefined)	22*	HuH7 TTR inh=0;TTR act confirm=-1
CCN(CC)S(=O)(=O)c1cc(NS(=O)(=O)c2cccc(Cl)c2Cl)ccc1C	-2
O=C(NCc1ccco1)c1cc2n(n1)C(C(F)(F)F)CC(c1ccc(Cl)c(Cl)c1)N2 (centres undefined)	-1
COc1ccc(-c2cc(=O)c3c(OC)c(OC)c(OC)c(OC)c3o2)cc1	-3
O=C(Nc1ccc(F)cc1)Nc1c(-c2ccc(F)cc2)nc2ncccn12	-1
COc1c2ccoc2c(OC[C@@H](OC(C)=O)C(C)(C)O)c2oc(=O)ccc12	1
CN(CC(=O)Nc1ccc(S(N)(=O)=O)cc1)Cc1ccccc1F	16*	HuH7 TTR inh=-1;TTR act confirm=1
COc1ccc2oc(=N)c(C(=O)Nc3cccc(C)c3C)cc2c1	1
CC1CCN(C(=O)c2[nH]cnc2C(=O)Nc2ccccc2)CC1	1
Cc1[nH]c2ccccc2c1C(=O)C(=O)NCc1ccncc1	-1
CC(C)(CO)NC12CC3CC(CC(C3)C1)C2	-1
CCN1C[C@@H]2[C@@H]3C(=O)N(Cc4ccccc4)C(=O)[C@@H]3[C@](C)(C(=O)OC)N2C1=NC1CCCCC1	25*	HuH7 TTR inh=-2;TTR act confirm=0
O=C(CSc1nnc(-c2cccs2)o1)NCc1ccco1	13*	HuH7 TTR inh=-11;TTR act confirm=1
O=C(COc1ncnc2cc([N+](=O)[O-])ccc12)NC(=O)NC1CCCCC1	0
CCCCOc1ncnc2c1[nH]c1ccc(OC)cc12	3
COc1cc(C(=O)OCC(=O)N2CCC(C)CC2)cc2c1OCCO2	-1
Cc1nn(-c2ccccc2)c(Cl)c1C(=O)OCC(=O)NCCc1ccccc1	1
CCOC(=O)C(C(C)C)C(N)Cc1ccc(F)cc1 (centres undefined)	1
CC(C)N(C[C@@H]1CSCCS(=O)(=O)N1)C1CCCCC1	4
Cc1cccc(Cc2nc3ccccc3[nH]2)c1	2
Cc1cc(C)n(C(=O)CNc2cccc(Cl)c2C)n1	11*	HuH7 TTR inh=-14;TTR act confirm=-1
Cc1cccc(C(=O)N=c2sccn2C)c1[N+](=O)[O-]	2
Cc1ccc(NCN2C(=O)C3CC=C(Cl)CC3C2=O)cc1 (centres undefined)	0
SMILES	TTR transcr act	others
O=C(COc1ncnc2ccccc12)Nc1cc([N+](=O)[O-])ccc1Cl	38*	HuH7 TTR inh=-4;TTR act confirm=0
CCCNc1nc2c(c(=O)n(C)c(=O)n2C)n1Cc1cccc(C)c1	2
CCc1ccc2c(c1)NC(=O)C2(C)Cc1ccc(C(F)(F)F)nc1 (centres undefined)	4
O=C1CC(NNc2ccccc2)C(=O)N1c1ccccc1 (centres undefined)	11*	HuH7 TTR inh=2;TTR act confirm=-1
CCOC(=O)CCC(NC(=O)CCCCC(=O)NC(CCC(=O)OCC)C(=O)OCC)C(=O)OCC (centres undefined)	4
Cn1c(SCc2nc3ccccc3s2)nnc1-c1cccs1	-4
Cc1cc(C)c(N(CC(=O)NCc2ccccc2)C(=O)c2csnn2)c(C)c1	0
COC(=O)[C@]12C[C@H](CC(=O)N3CCN(C(=O)C4CC4)CC3)C(=O)N(Cc3ccc(Cl)cc3Cl)C1=C[C@H](C(C)(C)C)O[C@@H]2C	1
O=C(CN1C2=NCCCN2c2ccccc21)c1cccs1	1
CC(=O)c1cc(C(C)=O)c(C)nc1C	9.9*	HuH7 TTR inh=-7;TTR act confirm=13*
O=S(=O)(c1ccc2c(c1)OCCO2)N1CCNCC1	1
COc1ccc(NC(=O)c2cc(C)on2)cc1	13*	HuH7 TTR inh=7;TTR act confirm=-1
COc1ccc(-c2cnc(NCc3cc4c(cc3[N+](=O)[O-])OCO4)n2C)cc1	1
O=C(NC1CCCCC1)C(c1cccc2ccccc12)n1c(=O)c(-c2ccco2)nc2ccccc21 (centres undefined)	0
CC1CCCCC1NC(=O)Cc1ccc(S(=O)(=O)N2CCOCC2)s1 (centres undefined)	1
COc1cc(C2NC(=O)NC(C)=C2C(=O)OCC2CCCCC2)cc(Cl)c1O (centres undefined)	0
Cc1cc(C)c2c(CN(C)Cc3ccccc3)cc(=O)oc2c1	1
Cc1ccnc(SCc2cc(=O)c(OC(=O)c3ccc([N+](=O)[O-])cc3)co2)n1	-2
C[C@H]1[C@@H](OC(=O)NC2CCC2)CC[C@@]23CCCN2C(=O)CCC[C@@H]13	0
CC(=O)c1cc(-c2ccccc2)n(CC(=O)Nc2ccc(C)c(C)c2)c1C	-1
NC(=O)c1ccccc1-c1noc(-c2ccccc2F)n1	-2
